High-throughput results deposited in PubChem by National Center for Advancing Translational Sciences (NCATS).
TDP1 cell CPT = DT40-hTDP1 cell growth loss with CPT. chicken DT40 Tdp1-/-;hTDP1 cells + 20 nM CPT, ATP luminescence, 48 h. Potency, µM (doses to about 46.2 µM), inactives show at the top dose activity change, negative = growth inhibition, most hits filed as inhibitors. 12% of 420,000 active. AID 686979; note: nearly all actives have a fitted effect of over 55% in size
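Chicken DT40 Tdp1-/- cells complemented with human TDP1, 400 cells/well, exposed to compounds plus 20 nM camptothecin for at least 48 h at 37 C; viability read as ATP content by CellTiter-Glo luminescence.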
Gal4-VP16 FLuc = counter-screen for ROR gamma inhibitors: Gal4-VP16 reporter | 3.5% of 310,000 active | Drosophila S2 Gal4-VP16 UAS-luciferase, luminescence, 20 h | Potency, µM (highest dose often 53.6 µM), for the others: at the top dose activity, negative = inhibition, hits mostly inhibitors;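 note: Gal4-VP16 expression switched on by copper sulfate through the metallothionein promoter; nearly all actives have a fitted effect of over 50% in size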
DT40 TDP1 no CPT = qHTS for Inhibitors of human tyrosyl-DNA phosphodiesterase 1 (TDP1): qHTS in cells in absence of CPT; DT40 Tdp1-/- hTDP1 cells, no CPT, ATP luminescence, 48 h; Potency, µM (top dose mostly 46.2 µM), without a hit: at the highest dose activity change, negative = growth inhibition, hits mostly inhibitors; 15% of 420,000 active; AID 686978, 2013; note: nearly all actives have a fitted effect of over 55% in size
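Growth of hTDP1-complemented DT40 Tdp1-knockout cells is measured by ATP luminescence after at least 48 hr compound exposure at 37 °C, with DMSO substituting for the 20 nM CPT used in the parallel screen.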
TDP1 inh = blocks human tyrosyl-DNA phosphodiesterase 1 | Potency, µM (doses to about 130 µM), for the others: at the top dose activity change, negative = inhibition, usual class: inhibitors | AID 485290 | Q9NUW8 | 0.28% of 350,000 active | recombinant TDP1, AlphaScreen DNA substrate cleavage; note: nearly all actives have a fitted effect of over 40% in size
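Steps: enzyme plus compound, 15 min RT; add biotin/phosphotyrosine-FITC oligonucleotide (15 nM final), react 5 min; add donor/acceptor beads (10 ug/ml final), 10 min; read AlphaScreen. Tdp1 at 1 nM final.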
RORgamma inh = inhibitors of mouse ROR gamma transcriptional activity; P51450; Drosophila S2 Gal4-RORgamma UAS-luciferase reporter, 20 h; Potency, µM (top dose mostly 53.6 µM), without a hit: at the highest dose activity change, negative = inhibition, most hits filed as inhibitors; 5.4% of 310,000 active; note: nearly all actives have a fitted effect of over 60% in size
Target sequence (P51450 whole entry, looked up, the tested form may be a part): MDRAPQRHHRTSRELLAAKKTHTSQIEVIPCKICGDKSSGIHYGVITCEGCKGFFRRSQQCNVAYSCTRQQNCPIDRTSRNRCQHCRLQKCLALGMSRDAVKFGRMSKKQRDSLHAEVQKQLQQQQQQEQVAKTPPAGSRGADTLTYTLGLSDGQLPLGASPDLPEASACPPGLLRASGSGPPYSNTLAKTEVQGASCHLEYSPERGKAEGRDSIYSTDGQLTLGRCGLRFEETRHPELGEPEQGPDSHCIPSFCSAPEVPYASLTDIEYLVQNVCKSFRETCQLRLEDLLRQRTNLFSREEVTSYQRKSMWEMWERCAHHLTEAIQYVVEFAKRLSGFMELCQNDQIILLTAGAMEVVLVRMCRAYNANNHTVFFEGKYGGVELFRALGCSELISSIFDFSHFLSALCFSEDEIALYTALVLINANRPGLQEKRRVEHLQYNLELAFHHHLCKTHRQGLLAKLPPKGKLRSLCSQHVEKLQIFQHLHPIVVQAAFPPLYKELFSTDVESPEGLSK
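A Gal4/UAS one-hybrid system in insect cells: metallothionein-promoter Gal4–ROR gamma fusion plus Photinus luciferase reporter. Copper sulfate 700 uM final, 20 hr ambient incubation, luminescent detection after 10 min with reagent.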
* = called active by the depositor; ? = inconclusive; / = no result given; [ ] = dose if it differs, or a comment. In the library only some 19% were active in any assay of this set; here they are far more common. Calls come from the whole dose curve; as a rule, active = well fitted curve in the direction sought with a large enough effect; inconclusive = small, poorly fitted or top-dose-only effect, or another doubt; inactive = no such curve, though single readings can be large; an effect the other way counts as inactive or inconclusive. % is set by controls: 0 for no effect and ±100 for the full control effect; potency is the fitted concentration of half-maximal effect.

SMILES | TDP1 cell CPT | Gal4-VP16 FLuc | DT40 TDP1 no CPT | TDP1 inh | RORgamma inh
O=C(O)c1nn(Cc2csc(-c3ccccc3)n2)c(=O)c2ccccc12 | ? | -19% | 12µM* | 7% | 1%
CCC(=O)N1CCc2cc(S(=O)(=O)Nc3ccccc3C)ccc21 | -25% | 5% | ? | / | 10%
C=CC[n+]1c(C)csc1Nc1ccc(C)cc1 | -1% | 6% | ? | 5% | ?
CNC(=O)/C(C#N)=C/c1cccc(Oc2ccccc2)c1 | 26µM* | -5% | 23µM* | 1% | -17%
COC(=O)c1sc2nc(C)cc(C)c2c1N | -24% | -1% | -7% | 1% | -20%
O=S(=O)(Nc1ccc(N2CCCCC2)cc1)c1cccc2cccnc12 | ? | 0% | ? | 7% | -6%
Cc1ccc(NC(=O)N2CCC(N3CCN(Cc4ccccc4)C(=O)C3=O)CC2)cc1Cl | ? | / | 15µM* | 8% | /
Cc1cccc(C)c1NC(=O)C(c1ccnc2ccccc12)n1c(=O)c(-c2ccco2)nc2ccccc21 (stereo not given) | ? | / | 16µM* | / | /
CCOC(=O)[C@]12CCCC=C1N(CCc1ccc(OC)c(OC)c1)C(=O)[C@H](CC(=O)NCc1ccccc1)C2 | 16µM* | / | 13µM* | / | /
C=C(C)COc1ccc(-c2n[nH]c(C)c2-c2ccc(OC)cc2)c(O)c1 | ? | ? | ? | 8% | 2.2µM*
Cc1cc(C)n(-c2nc(C)c(C)c(=O)n2CC(=O)Nc2ccc([N+](=O)[O-])cc2)n1 | ? | / | 21µM* | 3% | /
COc1cccc(NC(=O)CN(C)C(=O)CCc2nc3sc4c(c3c(=O)[nH]2)CCCC4)c1 | -5% | 0% | -12% | -5% | 16%
COc1ccc(-c2csc(Nc3cc(C)ccn3)n2)cc1C | ? | -26% | ? | / | ?
Cc1ccc(Sc2c(CO)c(-c3ccccc3)nn2C)cc1 | 1.2µM* | -14% | 0.73µM* | 2% | 9%
COc1cc(C#N)ccc1OC(=O)Cc1cc(OC)c(OC)c(OC)c1 | -5% | -14% | -15% | -5% | 12%
Cc1cccc(-c2nc(CN3CCCC(C(=O)NC4CCCC4)C3)c(C)o2)c1 (stereo not given) | ? | 1% | 12µM* | 3% | -16%
Cc1cccc(C)c1-n1nnnc1C(C)(C)N1CCN(N=O)CC1 | 21% | -17% | -11% | 3% | -9%
O=C(CCc1ccccc1)Nc1ccccc1C(=O)N1CCOCC1 | -1% | 0% | 19% | -1% | 2%
CC1CCCCC12NC(=O)N(CC(=O)Nc1cccc(S(=O)(=O)N3CCCCC3)c1)C2=O (stereo not given) | -21% | / | -23% | 6% | /
NC(=O)C1=C(c2ccccc2)c2ccccc2C1=O | 2.9µM* | / | 5.2µM* | / | /
COc1ccccc1C(=O)NC(=O)COC(=O)c1cccc(C)c1O | 11% | / | 4% | 1% | /
CCOc1ccc(-n2c(N)c(C(=O)NCc3ccco3)c3nc4ccccc4nc32)cc1 | 21µM* | 1% | 18µM* | -1% | ?
Cc1ccc(CN2CCC(c3cc(-c4cccs4)n[nH]3)CC2)cc1 | ? | 15% | ? | 3% | -16%
Cc1cc(C)cc(C(=O)N(NC(=O)Nc2ccc(Cl)cc2)C(C)(C)C)c1 | 15µM* | ? | ? | -2% | ?
COc1ccc(-c2ccc([C@H]3[C@H]4C=CC[C@@H](C)[C@@H]4C(=O)N3Cc3ccccc3)c(F)c2)cc1C | 15µM* | 5% | 15µM* | -2% | -15%
CCOC(=O)N1CCc2c(sc3c2c(=O)n(-c2ccc(CC)cc2)c(=O)n3CC(=O)c2ccc(F)cc2)C1 | 13µM* | / | ? | 4% | /
COc1ccc(OC)c(-n2c(-c3ccccc3)n[nH]c2=S)c1 | 9% | ? | -4% | 1% | 10µM*
Cc1cccc(NC(=O)CSc2c3c(nc4ccccc24)CCC3)n1 | ? | 13% | ? | 1% | -15%
CCCCNC(=O)CSc1nc2cc3c(cc2c(=O)n1CCCCCC(=O)NCCc1ccc(OC)c(OC)c1)OCO3 | 16% | / | 1% | -2% | /
